Source: PubChem BioAssay
A selection: hits, their analogues and other compounds. The true share with any hit is near 19%.
KB-3-1 tox – KB-3-1 parental cell cytotoxicity. KB-3-1 viability, CellTiter-Glo ATP luminescence, 72 h. Potency, µM (top dose mostly 46.1 µM), actives largely listed as cytotoxic. hit rate 1.4% among 400,000. AID 1347075; note: nearly all actives have a fitted effect of over 60% in size
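Here the drug-naive KB-3-1 line serves as comparator for MDR sub-line selectivity; cells received compound titrations, 72 h at 37 °C, then CellTiter-Glo readout.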
HT1080-NT tox – kills 2HG-producing HT-1080-NT fibrosarcoma cells | HT-1080-NT fibrosarcoma viability, CellTiter-Glo ATP luminescence, 48 h | Potency, µM (titrated, usually from 46.1 µM), hits mostly cytotoxic | hit rate 1.6% among 360,000;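 note: NT is the 2HG producing partner of a matched IDH1 knockdown line; nearly all actives have a fitted effect of over 55% in size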
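Luminescent CellTiter-Glo readout after 48 hours of compound exposure at 37 degrees C defined viability of HT-1080-NT cells. Activity was normalized to DMSO wells and cell-free media wells; concentration-response curves were fitted and assigned curve classes.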
DT40 TDP1 CPT – DT40-hTDP1 cell growth loss with CPT. hit rate 12% among 420,000. chicken DT40 Tdp1-/-;hTDP1 cells + 20 nM CPT, ATP luminescence, 48 h. Potency, µM (titrated, usually from 46.2 µM), most hits filed as inhibitors. AID 686979; note: nearly all actives have a fitted effect of over 55% in size
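Chicken DT40 Tdp1-/- cells complemented with human TDP1, 400 cells/well, exposed to compounds plus 20 nM camptothecin for at least 48 h at 37 C; viability read as ATP content by CellTiter-Glo luminescence.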
KB-V1 MDR tox – kills drug-selected multidrug resistant KB-V1 cells | hit rate 3.4% among 400,000 | KB-V1 MDR cells viability, CellTiter-Glo, 72 h | Potency, µM (series often up to 46.1 µM), most hits filed as cytotoxic; note: nearly all actives have a fitted effect of over 60% in size
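KB-V1 cells (P-gp-expressing MDR subline of KB-3-1) in phenol-red-free DMEM with 10% FBS were exposed to library compounds over a concentration series for 72 h at 37 degrees C. Viability read by CellTiter-Glo luminescence; concentration-effect curves fitted after normalization.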
DT40 TDP1 no CPT – qHTS for Inhibitors of human tyrosyl-DNA phosphodiesterase 1 (TDP1): qHTS in cells in absence of CPT; AID 686978, 2013; hit rate 15% among 420,000; DT40 Tdp1-/- hTDP1 cells, no CPT, ATP luminescence, 48 h; Potency, µM (highest dose often 46.2 µM), usual class: inhibitors; note: nearly all actives have a fitted effect of over 55% in size
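A cellular qHTS used chicken DT40 cells lacking endogenous Tdp1 but carrying stably transfected human TDP1. Compounds were applied without camptothecin, and cell growth kinetics were judged by ATP-dependent luminescence after ≥48 hr.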
HT1080 IDH1KD tx – HT-1080 IDH1 knockdown cell toxicity (counter line); Potency, µM (titrated, usually from 46.1 µM), most hits filed as cytotoxic; HT-1080 IDH1 knockdown viability, ATP luminescence, 48 h; AID 686971; hit rate 2% among 360,000
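% activity derives from luminescence (CellTiter-Glo), normalised to DMSO and no-cell wells. HT-1080-IDH1KD cells, 750/well, had 48 h compound exposure at 37 °C.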
Hits are given with their value; . = inactive; ? = inconclusive; / = no result given; [ ] = dose if it differs, or a comment. Calls come from the whole dose curve; as a rule, active = well fitted curve in the direction sought with a large enough effect; inconclusive = small, poorly fitted or top-dose-only effect, or another doubt; inactive = no such curve, though single readings can be large; an effect the other way counts as inactive or inconclusive.

SMILES | KB-3-1 tox | HT1080-NT tox | DT40 TDP1 CPT | KB-V1 MDR tox | DT40 TDP1 no CPT | HT1080 IDH1KD tx
O=C1/C(=C\c2ccc(Cl)c(Cl)c2)CN(C(=O)CCN2CCOCC2)C/C1=C/c1ccc(Cl)c(Cl)c1 | 3.7µM | 5.2µM | 0.58µM | ? | 0.82µM | 5.2µM
CSc1cccc(NC(=O)C2CCN(S(=O)(=O)c3ccc4c(c3)CCCN4C(=O)C3CCC3)CC2)c1 | . | / | ? | . | 11.6µM | /
C=CCNS(=O)(=O)c1cc2c3c(c1)CCN3C(=O)CC2 | . | . | . | . | . | .
COc1ccc(S(=O)(=O)N2CCN(C)CC2c2ccccc2)cc1OC (configuration not stated) | . | . | . | . | . | .
COc1cc(C2c3cc4c(cc3C(OC3OC5COC(C)O[C@@H]5C(O)C3O)C3COC(=O)C23)OCO4)cc(OC)c1O (some centres not stated) | / | / | 0.184µM | / | 0.146µM | /
CC(=O)c1ccc(S(=O)(=O)NCCC(=O)NC(C)c2ccncc2)cc1 (configuration not stated) | . | . | . | . | . | .
COCCCNC(=O)CCc1c(C)nc2cc(-c3ccc(Cl)cc3)nn2c1C | . | / | 18µM | . | ? | /
CC(C)C[C@@H]1NC(=O)[C@H](CO)NC(=O)c2cc([N+](=O)[O-])cc(I)c2OCC[C@@H](C(N)=O)NC1=O | . | . | . | ? | . | .
COc1ccc(Oc2c(C)oc3c(CN4CCOCC4)c(O)ccc3c2=O)cc1 | . | . | . | . | . | .
Cc1c(N2C(=O)/C(=C/C3CC=CCC3)SC2=S)c(=O)n(-c2ccccc2)n1C (configuration not stated) | . | ? | 18.4µM | . | ? | .
N#C/C(=C\c1ccc(N2CCOCC2)o1)c1ccccc1 | . | ? | 10µM | ? | ? | 4.5µM
Cc1noc(NS(=O)(=O)c2ccc(NC(=O)C(F)(F)C(F)(F)C(F)(F)F)cc2)c1C | . | . | . | . | . | .
COc1cc(OC)cc(C(=O)Nn2cc(C(=O)Nc3ccc(F)cc3F)c3ccccc3c2=O)c1 | . | . | 13µM | ? | ? | .
CCOC(=O)C1=C(N)n2c(s/c(=C\c3cccnc3)c2=O)=C(C(=O)OC)C1c1cccnc1 (configuration not stated) | . | . | . | . | . | .
CCN(CC)S(=O)(=O)c1cc(NC(=O)CCCOc2ccc(C(C)=O)cc2)ccc1C | ? | . | ? | 2.9µM | 18µM | .
Oc1ccccc1C1=Nc2ncnn2C(c2ccc(F)cc2)C1 (configuration not stated) | . | . | ? | . | ? | .
COc1ccc2c(=O)c3c(=O)n(-c4ccccc4)c(-c4ccco4)nc3oc2c1 | . | . | . | . | ? | .
CCNS(=O)(=O)c1ccc(CCC(=O)NCc2ccccn2)cc1 | . | . | . | . | . | .
C/C=C/c1ccc(OCC(O)CNCCc2ccc(OC)cc2)c(OC)c1 (configuration not stated) | . | . | ? | . | ? | .
CCOC(=O)CCCCCC(=O)Nc1ccc2c(c1)C(=O)N([C@H](C)CO)C[C@H](C)[C@H](CN(C)C(=O)C1CCCCC1)OCCCC[C@@H](C)O2 | . | . | ? | . | 21µM | .
C=CCn1c(=O)c2ccc(C(=O)NCc3ccccc3)cc2n(Cc2ccccc2Cl)c1=O | . | . | 8.2µM | . | 7.3µM | .
COc1ccc(CNC(=O)C(C)n2nc(C)c3sc4ccccc4c3c2=O)cc1OC (configuration not stated) | . | / | 6.5µM | . | 6.5µM | /
CC(=O)c1cccc(Nc2cc(C)nc3ccc(C)cc23)c1 | ? | 18µM | ? | ? | ? | ?
CCOc1ccc(CCNC(=O)c2cc3sccc3n2C)cc1OCC | . | . | 16µM | 8.2µM | 10µM | .
O=C(CCOc1ccccc1)N(Cc1cccnc1)c1nc2c(F)cccc2s1 | / | / | 13µM | / | 7.3µM | /
SMILES | KB-3-1 tox | HT1080-NT tox | DT40 TDP1 CPT | KB-V1 MDR tox | DT40 TDP1 no CPT | HT1080 IDH1KD tx
CC12CCC(=O)C=C1CCC1C2CCC2(C)C1CC1C3C(=O)N(Cc4ccccc4)C(=O)C3CC(=O)C12 (configuration not stated) | . | . | 23.1µM | . | 25.9µM | .
CN(C)c1ccc(C2NC(=O)c3ccccc3N2)cc1 (configuration not stated) | ? | . | . | 13µM | . | .
COc1ccc(CCNC(=O)c2ccc(CS(=O)Cc3ccc(Cl)cc3)o2)cc1OC (configuration not stated) | . | . | ? | . | ? | .
CCn1c(SCC(=O)Nc2ccc(NC(C)=O)cc2)nc2c1c(=O)n(C)c(=O)n2C | . | . | . | . | ? | .
CCOC(=O)c1cc2c(=O)n3ccccc3nc2n(CCOC)c1=NC(=O)c1cc2ccccc2o1 | ? | / | . | ? | . | /
Cc1cc2c(cc1C)-n1nnnc1C(N1CCN(C(=O)OCc3ccccc3)CC1)C(=O)N2 (configuration not stated) | ? | ? | 6.51µM | 18.4µM | 5.8µM | ?
CCCCn1nnnc1C(c1ccccc1)N1CCN(c2cccc(C)c2C)CC1 (configuration not stated) | . | . | ? | ? | 16µM | .
COc1ccccc1NC(=O)N1CCN(c2ccnc3cc(Cl)ccc23)CC1 | . | . | ? | . | 16.4µM | .
O=C(Nc1ncccc1O)c1ccc(Oc2ccccc2)cc1 | ? | . | ? | ? | ? | .
O=C(c1ccc2c(Cl)c3c(nc2c1)CCCC3)N1CCN(c2ccccc2)CC1 | . | / | . | . | . | /
COc1ccccc1NS(=O)(=O)c1cccc(C(=O)N2CCN(C/C=C/c3ccccc3)CC2)c1 | / | . | 21µM | / | 21µM | .
N#CC(Cc1cccc(CC(C#N)(c2ccccc2)c2ccccc2)c1)(c1ccccc1)c1ccccc1 | . | . | 3.3µM | . | 4.1µM | .
N#CC1=C(S)N(c2ccc(F)cc2)C(c2cccs2)NC1=O (configuration not stated) | . | . | 8.2µM | . | ? | .
O=c1c2cccnc2n(Cc2ccccc2F)c(=O)n1Cc1ccc(F)cc1 | ? | / | . | ? | ? | /
CC(C)c1ccc(/C=N/n2cnnc2)cc1 | . | . | . | . | . | .
CCOc1ccc(CCNC(=O)c2ccc3c(c2)c(C)c(C)n3Cc2ccccc2)cc1OCC | . | / | 16.4µM | ? | 13µM | /
Cc1ccc(-n2ncc3c(NCc4ccco4)ncnc32)c(C)c1 | . | . | ? | ? | ? | .
Cc1ccc(N(Cc2ccc(C(=O)NN=C3CCN(C)CC3)cc2)S(C)(=O)=O)cc1C | . | . | . | . | . | .
Cc1ccc(NC(=O)CCn2cnc3ccccc3c2=O)cc1 | . | . | . | . | . | .
CC(=O)c1ccc(OC(=O)Cc2cccc3ccccc23)cc1 | . | . | . | . | . | .
O=C(NCc1ccc(F)cc1)c1ccc2c(Cl)c3c(nc2c1)CCCC3 | / | / | ? | / | 16.4µM | /
CCc1nn(CC(=O)Nc2ccc(C)c(F)c2)c(=O)c2cc3cc(C)ccc3n12 | . | / | ? | . | ? | /
Fc1ccc2[nH]c3c(NCc4ccco4)ncnc3c2c1 | ? | / | 7.1µM | . | 8.9µM | /
